Measured values as given in the supplement of paper PMC9262897, “Low-cost anti-mycobacterial drug discovery using engineered E. coli” (Nature Communications, 2022).
Structures can show the parent of a compound that is named as a salt. ± gives the standard deviation of the averaged measurements.

Legend:
Test in all cases: growth (OD600 after 10 h); higher = more growth (less inhibition)
[1] = tested on: E. coli TESEC Alr+ wild-type control; details: compound 0.1 mM; raw OD600 reference: median of DMSO wells 0.241, cell-free background 0.041
Experimental: (§1)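 TESEC Mtb Alr E. coli, or the Alr+ wild-type control, in 384-well plates with Prestwick library compounds at 0.1 mM and 1% DMSO, across arabinose induction levels of 1E3 to 1E7 nM. Growth is read as OD600 after 10 h at 37 °C in triplicate biological replicates.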

E. coli TESEC Mtb Alr [2] = details: compound 0.1 mM
Experimental: as §1

E. coli TESEC Mtb Asd = details: compound 0.1 mM
Experimental: (§2)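 TESEC E. coli strains in which the native enzyme is deleted and replaced by arabinose-inducible Mtb Asd, DapB, CysH or TrpD, each grown in its selective medium. Strains were screened against the Prestwick library at 0.1 mM and 1% DMSO in 384-well format at low and high arabinose induction. Growth is read as OD600 after 10 h in triplicate.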

E. coli TESEC Mtb DapB = details: compound 0.1 mM
Experimental: as §2

[3] = tested on: E. coli TESEC Alr+ wild-type control; details: compound 0.1 mM; raw OD600 reference: median of DMSO wells 0.49, cell-free background 0.052
Experimental: (§3)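 TESEC Mtb Alr E. coli (ΔaraC ΔtolC ΔentC Δalr ΔdadX, arabinose-inducible Mtb Alr) or the Alr+ wild-type control strain, grown in defined M9-fructose medium without D-alanine in 96-well plates with Prestwick library compounds at 0.1 mM and 1% DMSO. Low Alr induction is 0.1 µM arabinose and high induction is 10 mM arabinose.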

E. coli TESEC Mtb Alr [4] = details: compound 0.1 mM; remark: listed apart in the source
Experimental: as §3

[5] = arabinose 1000 nM, raw OD600 reference: median of DMSO wells 0.294, cell-free background 0.041
[6] = arabinose 10000 nM, raw OD600 reference: median of DMSO wells 0.264, cell-free background 0.041
[7] = arabinose 100000 nM, raw OD600 reference: median of DMSO wells 0.201, cell-free background 0.041
[8] = arabinose 1000000 nM, raw OD600 reference: median of DMSO wells 0.193, cell-free background 0.041
[9] = arabinose 10000000 nM, raw OD600 reference: median of DMSO wells 0.146, cell-free background 0.041
[10] = arabinose induction (level): High, raw OD600 reference: median of DMSO wells 0.331, cell-free background 0.041
[11] = arabinose induction (level): Low, raw OD600 reference: median of DMSO wells 0.417, cell-free background 0.041
[12] = arabinose induction (level): High, raw OD600 reference: median of DMSO wells […], cell-free background 0.041
[13] = arabinose induction (level): Low, raw OD600 reference: median of DMSO wells 0.227, cell-free background 0.041
[14] = arabinose 100 nM, raw OD600 reference: median of DMSO wells 0.413, cell-free background 0.052
[15] = arabinose 10000000 nM, raw OD600 reference: median of DMSO wells […], cell-free background 0.052

Structure (SMILES) | growth [1] | growth (E. coli TESEC Mtb Alr [2]; [5]) | growth (E. coli TESEC Mtb Alr [2]; [6]) | growth (E. coli TESEC Mtb Alr [2]; [7]) | growth (E. coli TESEC Mtb Alr [2]; [8]) | growth (E. coli TESEC Mtb Alr [2]; [9]) | growth (E. coli TESEC Mtb Asd; [10]) | growth (E. coli TESEC Mtb Asd; [11]) | growth (E. coli TESEC Mtb DapB; [12]) | growth (E. coli TESEC Mtb DapB; [13]) | growth [3] | growth (E. coli TESEC Mtb Alr [4]; [14]) | growth (E. coli TESEC Mtb Alr [4]; [15])
COc1ccc(CN(CCN(C)C)c2ccccn2)cc1 [Pyrilamine maleate] | 0.2136 ± 0.002 | 0.269 ± 0.018 | 0.263 ± 0.0074 | 0.179 ± 0.008 | 0.154 ± 0.0054 | 0.135 ± 0.0052 | 0.206 ± 0.052 | 0.426 ± 0.034 | 0.188 ± 0.017 | 0.211 ± 0.029 | 0.528 ± 0.077 | 0.3958 ± 0.0033 | 0.321 ± 0.015
CC(=O)Nc1ccc(O)cc1 [Acetaminophen] | 0.251 ± 0.0034 | 0.315 ± 0.0071 | 0.277 ± 0.0034 | 0.202 ± 0.0068 | 0.188 ± 0.0053 | 0.162 ± 0.0048 | 0.473 ± 0.034 | 0.455 ± 0.0071 | 0.215 ± 0.018 | 0.251 ± 0.027 | 0.559 ± 0.083 | 0.407 ± 0.015 | 0.335 ± 0.011
CC1(C)S[C@@H]2[C@H](NC(=O)[C@H](C(=O)O)c3ccsc3)C(=O)N2[C@H]1C(=O)O [Ticarcillin sodium] | 0.256 ± 0.0056 | 0.296 ± 0.0051 | 0.28 ± 0.0035 | 0.2 ± 0.031 | 0.226 ± 0.0051 | 0.142 ± 0.0031 | 0.331 ± 0.056 | 0.305 ± 0.0068 | 0.178 ± 0.0019 | 0.196 ± 0.019 | 0.577 ± 0.095 | 0.419 ± 0.0051 | 0.354 ± 0.0093
O=C(CCCN1CC=C(n2c(=O)[nH]c3ccccc32)CC1)c1ccc(F)cc1 [Droperidol] | 0.178 ± 0.0085 | 0.241 ± 0.005 | 0.225 ± 0.0067 | 0.175 ± 0.014 | 0.105 ± 0.0018 | 0.152 ± 0.0037 | 0.205 ± 0.056 | 0.359 ± 0.058 | 0.184 ± 0.015 | 0.206 ± 0.029 | 0.404 ± 0.025 | 0.409 ± 0.0085 | 0.276 ± 0.0059
CC(C)N1CCN(c2ccc(OCC3COC(Cn4cncn4)(c4ccc(Cl)cc4Cl)O3)cc2)CC1 (stereo unspecified) [Terconazole] | 0.193 ± 0.011 | 0.266 ± 0.023 | 0.266 ± 0.0048 | 0.23 ± 0.022 | 0.205 ± 0.0063 | 0.15383 ± 0.00015 | 0.252 ± 0.021 | 0.397 ± 0.14 | 0.198 ± 0.0065 | 0.223 ± 0.011 | 0.462 ± 0.031 | 0.412 ± 0.014 | 0.315 ± 0.019
CCC1(c2ccccc2)C(=O)NCNC1=O [Primidone] | 0.243 ± 0.011 | 0.296 ± 0.0094 | 0.255 ± 0.0076 | 0.201 ± 0.012 | 0.18 ± 0.0097 | 0.144 ± 0.0039 | 0.448 ± 0.024 | 0.463 ± 0.043 | 0.208 ± 0.014 | 0.249 ± 0.013 | 0.567 ± 0.028 | 0.408 ± 0.015 | 0.333 ± 0.0042
CC1=C(/C=C/C(C)=C/C=C/C(C)=C\C(=O)O)C(C)(C)CCC1 [Isotretinoin] | 0.245 ± 0.0032 | 0.274 ± 0.016 | 0.24 ± 0.0073 | 0.218 ± 0.012 | 0.11 ± 0.0034 | 0.15 ± 0.004 | 0.328 ± 0.098 | 0.365 ± 0.073 | 0.185 ± 0.018 | 0.195 ± 0.014 | 0.425 ± 0.028 | 0.438 ± 0.0094 | 0.251 ± 0.014
C#C[C@]1(O)CC[C@H]2[C@@H]3CCc4cc(O)ccc4[C@H]3CC[C@@]21C [Ethinylestradiol] | 0.0556 ± 0.00079 | 0.0489 ± 0.0023 | 0.0421 ± 0.00055 | 0.0506 ± 0.0016 | 0.0444 ± 0.00061 | 0.05593 ± 0.00015 | 0.112 ± 0.017 | 0.0911 ± 0.062 | 0.0856 ± 0.007 | 0.0703 ± 0.0015 | 0.0818 ± 0.0029 | 0.303 ± 0.024 | 0.0705 ± 0.016
CCOC(=O)/C=C(C)/C=C/C=C(C)/C=C/c1c(C)cc(OC)c(C)c1C [Etretinate] | 0.242 ± 0.0089 | 0.308 ± 0.015 | 0.257 ± 0.011 | 0.211 ± 0.0087 | 0.161 ± 0.0097 | 0.151 ± 0.0019 | 0.257 ± 0.042 | 0.341 ± 0.025 | 0.1575 ± 0.0014 | 0.186 ± 0.0064 | 0.544 ± 0.058 | 0.41 ± 0.0092 | 0.344 ± 0.014
CNCCC=C1c2ccccc2CCc2ccccc21 [Nortriptyline hydrochloride] | 0.188 ± 0.014 | 0.181 ± 0.0093 | 0.205 ± 0.011 | 0.155 ± 0.01 | 0.0683 ± 0.00076 | 0.0845 ± 0.0019 | 0.137 ± 0.0013 | 0.179 ± 0.0089 | 0.185 ± 0.025 | 0.195 ± 0.04 | 0.46 ± 0.061 | 0.4083 ± 0.0029 | 0.264 ± 0.013
CC(=O)[C@@]1(O)CC[C@H]2[C@@H]3C[C@H](C)C4=CC(=O)C=C[C@]4(C)[C@@]3(F)[C@@H](O)C[C@@]21C [Fluorometholone] | 0.235 ± 0.021 | 0.308 ± 0.011 | 0.248 ± 0.011 | 0.2 ± 0.018 | 0.13 ± 0.007 | 0.153 ± 0.0031 | 0.457 ± 0.013 | 0.428 ± 0.019 | 0.209 ± 0.0065 | 0.272 ± 0.017 | 0.447 ± 0.013 | 0.423 ± 0.007 | 0.334 ± 0.049
CC(C)(C)NC(=O)[C@H]1CC[C@H]2[C@@H]3CC[C@H]4NC(=O)C=C[C@]4(C)[C@H]3CC[C@]12C [Finasteride] | 0.121 ± 0.003 | 0.201 ± 0.015 | 0.201 ± 0.0065 | 0.133 ± 0.0022 | 0.0954 ± 0.00085 | 0.144 ± 0.0043 | 0.308 ± 0.064 | 0.268 ± 0.064 | 0.183 ± 0.0049 | 0.228 ± 0.006 | 0.351 ± 0.011 | 0.366 ± 0.022 | 0.182 ± 0.03
COc1ccccc1N1CCN(CCCNc2cc(=O)n(C)c(=O)n2C)CC1 [Urapidil hydrochloride] | 0.224 ± 0.0078 | 0.274 ± 0.021 | 0.259 ± 0.0036 | 0.173 ± 0.017 | 0.17 ± 0.004 | 0.137 ± 0.0051 | 0.28 ± 0.038 | 0.455 ± 0.065 | 0.183 ± 0.017 | 0.201 ± 0.015 | 0.713 ± 0.029 | 0.409 ± 0.017 | 0.326 ± 0.011
CCN(CC)C(=O)N1CCN(C)CC1 [Diethylcarbamazine citrate] | 0.255 ± 0.0031 | 0.274 ± 0.031 | 0.275 ± 0.015 | 0.196 ± 0.017 | 0.191 ± 0.0045 | 0.148 ± 0.0047 | 0.333 ± 0.092 | 0.487 ± 0.02 | 0.188 ± 0.0069 | 0.226 ± 0.025 | 0.549 ± 0.066 | 0.411 ± 0.0087 | 0.33 ± 0.014
CC(C)OC(=O)C(C)(C)Oc1ccc(C(=O)c2ccc(Cl)cc2)cc1 [Fenofibrate] | 0.219 ± 0.0026 | 0.235 ± 0.015 | 0.245 ± 0.0051 | 0.143 ± 0.0063 | 0.0897 ± 0.0018 | 0.161 ± 0.0021 | 0.298 ± 0.013 | 0.397 ± 0.039 | 0.176 ± 0.015 | 0.215 ± 0.037 | 0.469 ± 0.026 | 0.401 ± 0.016 | 0.089 ± 0.01
CCCCCN(CCCCC)C(=O)C(CCC(=O)O)NC(=O)c1ccc(Cl)c(Cl)c1 (stereo unspecified) [Lorglumide sodium salt] | 0.152 ± 0.0035 | 0.158 ± 0.01 | 0.114 ± 0.0014 | 0.158 ± 0.0084 | 0.0691 ± 0.00087 | 0.125 ± 0.0012 | 0.194 ± 0.019 | 0.162 ± 0.0069 | 0.153 ± 0.015 | 0.243 ± 0.015 | 0.104 ± 0.002 | 0.302 ± 0.17 | 0.161 ± 0.025
C#CCN(C)Cc1ccccc1 [Pargyline hydrochloride] | 0.25 ± 0.0048 | 0.291 ± 0.0091 | 0.278 ± 0.0057 | 0.206 ± 0.02 | 0.19 ± 0.0033 | 0.142 ± 0.0058 | 0.34 ± 0.035 | 0.429 ± 0.047 | 0.177 ± 0.0081 | 0.194 ± 0.0055 | 0.516 ± 0.11 | 0.412 ± 0.0092 | 0.357 ± 0.007
